Pf growth 48h – inhibits P. falciparum growth in the first generation, 48 h | P. falciparum luciferase growth in erythrocytes, 48 h | Potency, µM (series often up to 28.7 µM), inactives show at the highest dose activity change, negative = inhibition, actives largely listed as inhibitors | actives 5.9% (n = 310,000) | AID 504832
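Cell-based growth assay: transgenic P. falciparum expressing firefly luciferase, cultured in red cells within RPMI 1640 containing 0.5% w/v Albumax, 24 mM bicarbonate and gentamycin. A drop in luciferase activity indicates inhibition.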
Pf growth 96h – inhibits malaria parasite growth, 96 h; P. falciparum luciferase reporter growth, 96 h; Potency, µM (highest dose often 28.7 µM), for inactives: at the highest dose activity change, negative = inhibition, hits mostly inhibitors; actives 6.9% (n = 320,000)
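Infected RBCs, 2% Hct / 0.05% parasitemia final; luciferase-reporter P. falciparum; cpd 96 h, 37 C, 5% CO2; luciferase detection reagent; luminescence.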
Vaccinia Venus – inhibitors of vaccinia virus (Venus reporter); Vaccinia virus Venus reporter expression, fluorescence; Potency, µM (titrated, usually from 36.5 µM), inactives show at the highest dose activity change, negative = inhibition, hits mostly inhibitors; actives 0.46% (n = 330,000); AID 720580; calls by dose curve; tested in A549 cells; also: nearly all actives have a fitted effect of over 30% in size
AMA1-RON2 inh – AMA1-RON2 (P. falciparum) interaction inhibition; AlphaScreen AMA1-biotinylated RON2 peptide binding; AID 720542; actives 0.2% (n = 360,000); Potency, µM (highest dose often 58.2 µM), inactives show at the highest dose activity change, negative = inhibition, actives largely listed as inhibitors;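 also: 0% = vehicle wells and -100% = peptide control; nearly all actives have a fitted effect of over 45% in size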
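AMA1 (3D7) with his tag at 25 nM final met compounds first, then biotinylated RON2 peptide at 25 nM; detection used donor plus acceptor beads, 10 µg/mL apiece, read by AlphaScreen after 30 min at room temperature.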
Vaccinia mCherry – vaccinia inhibition (mCherry reporter). Vaccinia virus mCherry reporter infection, fluorescence. Potency, µM (series often up to 36.5 µM), for inactives: top-dose activity change, negative = inhibition, usual class: inhibitors. actives 0.63% (n = 310,000); calls by dose curve; tested in A549 cells; also: nearly all actives have a fitted effect of over 35% in size
* = called active by the depositor; i = inactive; ? = inconclusive; . = no result given; [ ] = remark or other dose. In the library only some 8.7% were active in any assay of this set; here they are far more common. Unless noted, calls follow the shape of the dose curve; as a rule, active = well fitted curve in the direction sought with a large enough effect; inconclusive = small, poorly fitted or top-dose-only effect, or another doubt; inactive = no such curve, though single readings can be large; an effect the other way counts as inactive or inconclusive. Unless noted, % is scaled to controls: 0 for no effect and ±100 for the full control effect; potency is read from the fitted curve at half-maximal effect.

SMILES	Pf growth 48h	Pf growth 96h	Vaccinia Venus	AMA1-RON2 inh	Vaccinia mCherry
Nc1nc(N)c2cc(CNc3ccc(Cl)c(Cl)c3)ccc2n1	.	.	5.6µM*	?	?
CCOC(=O)C1=C(C)N=c2s/c(=C\c3ccc(OC(C)=O)cc3)c(=O)n2C1/C=C/c1ccccc1 (stereo not drawn)	2%	?	140%	?	0%
O=C(Nc1ccc(N2CCN(C(=O)c3cccs3)CC2)cc1)c1ccc(Br)o1	12µM*	?	.	-5%	.
CCOC(=O)C1=C(CC)Nc2ccccc2N=C1NC(=O)c1cc(C)on1	46%	32%	.	6%	.
c1ccc2c(Cn3ccnc3)c[nH]c2c1	7%	?	.	-2%	.
CCCCC(=O)Nc1nc2ccc3nc(C)sc3c2s1	?	10µM*	-21%	14%	-11%
CCCNC(=O)NNC(=O)c1cc(-c2ccc3c(c2)OCO3)nc2ccccc12	?	-14%	-18%	52%	-21%
COCCn1c(C(=O)N2CCCC2)cc2c1C[C@H]1CN(C(=O)c3ccccc3)[C@@](Cc3ccc(F)cc3)(C(=O)OC)[C@@H]21	1.7µM*	4.7µM*	?	-2%	i
O=C(N/N=C\c1ccc(Cl)s1)C1COc2ccccc2O1 (stereo not drawn)	2%	5%	.	4%	.
C#CC[N+](C)(C)CCCCCCCCC	3.7µM*	?	?	-2%	11µM*
COc1ccc(OC)c(NC(=O)c2cc3c(Cl)nc4ccccc4c3s2)c1	39%	0%	-9%	12%	i
COc1ccc(OC)c(NC(=O)CN(c2ccccc2OC)S(=O)(=O)c2ccc(C)cc2)c1	.	.	-12%	.	-14%
COc1cccc(-c2cc(=O)c3cc(NC(=O)c4ccc(N(C)C)cc4)ccc3[nH]2)c1	10µM*	13µM*	?	-16%	-3%
COC(=O)[C@@]1(Cc2ccc(F)cc2)[C@H]2c3cc(C(=O)N(C)C)n(Cc4ccc(Cl)c(C(F)(F)F)c4)c3C[C@H]2CN1C(=O)c1ccccc1	.	.	-15%	-5%	?
CCOC(=O)c1c(C)[nH]c(C2=NNC(=Nc3ccccc3OC)SC2)c1C	?	?	?	28%	-16%
COc1cc(NC(=O)CN(C)S(=O)(=O)c2ccc3c(c2)CC(C)N3C(C)=O)cc(OC)c1 (stereo not drawn)	0%	?	.	-1%	.
Cc1cc(C)n(C(=O)CNC(=O)c2ccccc2Br)n1	13%	25%	-1%	-14%	-15%
COc1ccc(Cn2nnnc2CN2CCOCC2)cc1	-4%	13µM*	-4%	-13%	-20%
CCC(C(=O)Nc1cc(C)ccc1OC)n1nnc(C(=O)OC)c1C(=O)OC (stereo not drawn)	.	.	-1%	.	1%
Cc1c(OCC(=O)NCc2ccncc2)ccc2c3c(c(=O)oc12)CCCC3	20%	?	.	-1%	.
Cc1ccc(S(=O)(=O)N2CCOC23CCN(S(=O)(=O)c2c(C)cc(C)cc2C)CC3)cc1	?	4.7µM*	-23%	20%	i
Cc1ccc2c(CC(=O)N3CCOc4ccc(CN5C[C@@H](C)O[C@@H](C)C5)cc4C3)cc(=O)oc2c1	.	.	-11%	.	-6%
COc1ccccc1-c1nn(CCC(=O)Nc2ccc(C)cc2)c2nc(C)cc(C)c12	.	.	-10%	.	-15%
O=C(O)c1ccc(N/N=C2/CCSc3ccc(F)cc32)cc1	10%	57%	-7%	-15%	?
Cc1cc(Br)ccc1NC(=O)COc1cc(=O)n(C)c2ccccc12	.	.	-6%	.	-9%
SMILES	Pf growth 48h	Pf growth 96h	Vaccinia Venus	AMA1-RON2 inh	Vaccinia mCherry
CCS(=O)(=O)c1nc(S(=O)(=O)c2ccc(C)cc2)c(NCc2ccccc2Cl)s1	.	.	-4%	.	-19%
Cc1ccc(NC(=O)C(c2ccccc2)N2CCN(CC(=O)NC3CC3)CC2)cc1Cl (stereo not drawn)	5.2µM*	?	.	-7%	.
COc1ccccc1CN1C[C@@H]2C[C@@H](c3ccccc3OC)N3CCC[C@@]23C1=O	?	?	-23%[7.34 µM]	-2%	i[7.34 µM]
C[C@@H]1O[C@@H](O[C@@H]2C=C3CCC4C(CC[C@]5(C)[C@@H](c6ccc(=O)oc6)CC[C@]45O)[C@@]3(C)CC2)[C@H](O)[C@H](O)[C@H]1O (stereo partly drawn)	-8%	?	0.63µM*	19%	?
CCSC(C)CC1C/C(=N/O)c2c(CC)noc2C1 (stereo not drawn)	15µM*	7%	-7%	-9%	-20%
Cc1nc(C)c(-c2csc(N)n2)s1	-12%	0.33µM*	-14%	12%	-7%
CCOC(=O)c1c(C)[nH]c(C)c1S(=O)(=O)N(C)CC(=O)NCc1cccc(Br)c1	?	12µM*	?	-4%	-21%
CN(C(=O)c1cccc(NC(=O)Cc2ccc(NC(=O)C3CCCN(C(=O)CCc4ccccc4)C3)cc2)c1)C1CCCCC1 (stereo not drawn)	.	.	?	-5%	13µM*
CCN(CC)CCCNc1oc(/C=C/c2ccc(OC)c(OC)c2)nc1C#N	.	.	-13%	.	-4%
COc1ccc(N2CCN(c3oc(-c4ccccc4C)nc3S(=O)(=O)c3ccccc3)CC2)cc1	.	.	-2%	.	-11%

Screening results: PubChem BioAssay, National Center for Advancing Translational Sciences (NCATS)
